The panel holds about 83,000 compounds, 20% with a hit somewhere; the sample as a whole holds those more often.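 Percent growth is the endpoint: 0 to 100 indicates growth inhibition (40 means 60% inhibition), 0 means no net growth, and negative values indicate cell death.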 Unmarked numbers belong to inactive results. Active and inactive are the calls of the source. The calls were made as follows: active = growth percent below 10; inactive = the rest.
Legend:
Assay in all cases: NCI-60 one-dose screen, 48 h (100 = growth as untreated, 0 = no growth, -100 = all killed)
Details in all cases: 10 µM unless noted
[1] = system: SK-MEL-2 melanoma
[2] = system: EKVX NSCLC
[3] = system: SN12C renal
[4] = system: UO-31 renal
[5] = system: TK-10 renal
[6] = system: ACHN renal
[7] = system: A498 renal
[8] = system: CCRF-CEM leukemia
[9] = system: MOLT-4 leukemia
[10] = system: CAKI-1 renal

SMILES	growth [1]	growth [2]	growth [3]	growth [4]	growth [5]	growth [6]	growth [7]	growth [8]	growth [9]	growth [10] [%]
Cc1cc(N(CCCNc2ccnc3cc(Cl)ccc23)Cc2ccco2)nc(Cl)n1	65.4%	43.5%	58.8%	36.7%	62.6%	64.8%	46.1%	67.3%	43.4%	
Cn1cc(-c2csc(-c3cn(CCCN4CCCCC4)c4ccc(Br)cc34)n2)c2cccnc21	37%	49.6%	-31.3% (active)	-93.9% (active)	26.7%	-61.1% (active)	79.1%	-23.8% (active)	-46.3% (active)	
C=C1C(=O)O[C@H]2[C@H]1CC/C(COC(=O)NCc1c[nH]c3ccccc13)=C\CC[C@@]1(C)O[C@@H]21	70.5%	84.2%	44.4%	-62.7% (active)	34.3%	-36.2% (active)	102%	7.29% (active)	1.16% (active)	
COc1ccc(-c2nc3c(c(C)nn3-c3ccc(F)cc3)c(=O)[nH]2)cc1	92.3%	81.6%	56.9%	52.1%	65.8%	6.33% (active)	70.8%	86.9%	98.1%	
CCCCC[C@H]1C/C=C2/C(=O)C(Cl)=C[C@@H]2C/C=C\CCCC(=O)O1	-45.4% (active)	-69% (active)	-26.9% (active)	-100% (active)	-56.7% (active)	-84.4% (active)	-76.2% (active)	0.514% (active)	-2.82% (active)	
Cn1cc(-c2csc(-c3cn(CCNC(=O)OC(C)(C)C)c4ccccc34)n2)c2cccnc21	88.2%	67.9%	87.8%	42.7%	122%	74.3%	82.4%	43.4%	42.3%	
C=C1C(=O)O[C@H]2[C@H]1CC/C(COC(=O)NCCc1c[nH]c3ccccc13)=C\CC[C@@]1(C)O[C@@H]21	61.5%	69.2%	-0.18% (active)	-100% (active)	-20.7% (active)	-93.7% (active)	80.8%	3.28% (active)	-3.9% (active)	
COc1ccc2[nH]c(-c3ccc(Cl)cc3)cc(=O)c2c1	96.3%	95.2%	93.6%	94.4%	93.4%	103%	93.2%	36.3%	99.2%	
Fc1ccc2c(c1)c(-c1nc(-c3c[nH]c4ncccc34)cs1)cn2CCCN1CCCCC1	106%	66%	63.1%	44.4%	107%	71.7%	77.8%	8.52% (active)	12.9%	
O=C1Nc2ccccc2/C1=C/c1cn(CCCn2c3ccccc3c(=O)c3ccccc32)c2ccccc12	84.4%	60.3%	92%	44.6%	140%	89%	112%	98.4%	77.7%	
Brc1ccc2c(c1)c(-c1nc(-c3c[nH]c4ncccc34)cs1)cn2CCCN1CCCCC1	36.8%	50.1%	25.3%	-52% (active)	76.2%	-23.7% (active)	77%	-35.5% (active)	-44.6% (active)	
O=C1CCCC=CC[C@H]2C=C(Cl)C(=O)C2=CC[C@H](CCCCC(F)(F)F)OC(=O)CCCC=CC[C@H]2C=C(Cl)C(=O)C2=CC[C@H](CCCCC(F)(F)F)OC(=O)CCCC=CC[C@H]2C=C(Cl)C(=O)C2=CC[C@H](CCCCC(F)(F)F)O1	90.1% [6.25 µM]	98.4% [6.25 µM]	56.3% [6.25 µM]	78.9% [6.25 µM]	148% [6.25 µM]	71.2% [6.25 µM]	101% [6.25 µM]	8.35% [6.25 µM] (active)	15.2% [6.25 µM]	
C[C@@H](C(=O)O)c1ccc2c3cc(Cl)ccc3n(Cc3cc(=O)oc4ccc(Cl)cc34)c2c1	101%	97%	98.8%	76.3%	116%	99.8%	102%	105%	101%	
O=C(N/N=C/c1ccccc1SSc1ccccc1/C=N/NC(=O)c1ccccc1)c1ccccc1	24.8%	25.8%	43.4%	18.6%	31.8%	15.4%	75.8%	16%	10.8%	
COc1ccc2c(c1)c(-c1nc(-c3c[nH]c4ncccc34)cs1)cn2CCCN1CCCCC1	73.6%	51.2%	58%	36.5%	77.5%	22.3%	66.1%	-0.15% (active)	-18.9% (active)	
COc1ccc(NC(=S)N/N=C/c2ccccc2SSCCC(=O)OC[C@H]2O[C@H](O)[C@H](O)[C@@H](O)[C@@H]2O)cc1	78.9%	72.9%	81.2%	81.4%	136%	101%	93.4%	92.4%	65.4%	
Cn1cc(-c2csc(-c3cn(CCN)c4ccccc34)n2)c2cccnc21	61%	50.4%	54.1%	33.2%	92.9%	56.6%	74.9%	8.25% (active)	10.1%	
Cc1cc(N2CCCCC2)nc(N(CCCNc2ccnc3cc(Cl)ccc23)Cc2ccco2)n1	44.8%	39.4%	36.3%	15.6%	63.2%	38.8%	46.5%	19.5%	6.82% (active)	
NCCn1cc(-c2nc(-c3c[nH]c4ncccc34)cs2)c2cc(Br)ccc21	101%	64%	78%	62.2%	149%	76.4%	93.6%	60%	41.8%	
COc1ccc2c(c1)c(-c1nc(-c3cn(C)c4ncccc34)cs1)cn2CCCN1CCCCC1	102%	61.6%	76.2%	62.9%	89.7%	1.33% (active)	74.7%	2.69% (active)	23.4%	
Cn1cc(-c2csc(-c3cn(CCCN4CCCCC4)c4ccc(F)cc34)n2)c2cccnc21	93.5%	77.3%	83.9%	78.2%	99.7%	83.7%	73.4%	-29.9% (active)	70.4%	
Cn1cc(-c2csc(-c3cn(CCN)c4ccc(Br)cc34)n2)c2cccnc21	110%	74.9%	68.9%	61.4%	116%	50.8%	83.9%	39.8%	13.5%	
Cc1cc(Cl)nc(N(CCNc2ccnc3cc(Cl)ccc23)Cc2ccco2)n1	55.8%	63.6%	33.5%	-33.5% (active)	64%	17.7%	70.2%	8.24% (active)	6.36% (active)	
C=C1C(=O)O[C@H]2[C@H]1CC/C(COC(=O)NCc1cc3ccccc3[nH]1)=C\CC[C@@]1(C)O[C@@H]21	52.7%	54.7%	-56.8% (active)	-100% (active)	-54.8% (active)	-75.9% (active)	92.5%	2.95% (active)	1.8% (active)	
NCCn1cc(-c2nc(-c3c[nH]c4ncccc34)cs2)c2cc(F)ccc21	94.7%	48.6%	79%	53.3%	142%	76.4%	91.4%	49%	57%	
C=C(C)[C@@H]1CC[C@]2(C)CC[C@]3(C)[C@H](CC[C@@H]4[C@@]5(C)CCCNC(C)(C)[C@@H]5CC[C@]43C)[C@@H]12	119%	103%		88.2%	142%	95.5%	79.7%	52%	46.6%	75.3
N#CC1C(=N)Cc2ccccc2-c2ccccc21 (configuration not stated)	31.1%	67.1%		53.8%	78.1%	75%	55.3%	62.6%	25.8%	29
Cc1cc(N2CCN(C)CC2)nc(N(CCNc2ccnc3cc(Cl)ccc23)Cc2ccco2)n1	55.8%	57.2%	58.3%	54.8%	105%	54.5%	73.4%	14.1%	28.8%	

— PubChem BioAssay (NCI)
